Measurements as given in PubChem BioAssay (EPA / NIEHS).
Activity calls are given as the source filed them. The calls were made as follows: active = hit-call score of the fitted dose curve at least 0.9, where 1 is the maximum; inactive = score below 0.9.

Assay: APR_HepG2_CellLoss_1hr: Apredica 1-hour HepG2 Assay for Cell Loss (AID 2282668);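 also: curves fitted both ways against DMSO so gain or loss of cells counts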
Conditions: high-content imaging
Protocol: APR_HepG2_1hr is a cell-based, multiplexed-readout assay that uses HepG2, a human liver cell line, with measurements taken at 1 hour after chemical dosing in a 384-well plate.APR_HepG2_CellLoss_1hr is one of 10 assay component(s) measured or calculated from the APR_HepG2_1hr assay. It is designed to make measurements of cell number, a form of viability reporter, as detected with fluorescence intensity signals by HCS Fluorescent Imaging technology.Data from the assay component APR_HepG2_CellLoss_1hr was analyzed into 1 assay endpoint. This assay endpoint, APR_HepG2_CellLoss_1hr, was analyzed with bidirectional fitting relative to DMSO as the negative control and baseline of activity. Using a type of viability reporter, measures of all nuclear dna for gain or loss-of-signal activity can be used to understand the viability at the cellular-level. Furthermore, this assay endpoint can be referred to as a secondary readout, because this assay has produced multiple assay endpoints where this one serves a viability function. To generalize the intended target to other relatable targets, this assay endpoint is annotated to the cell cycle intended target family, where the subfamily is proliferation.
Cells were treated with dimethyl sulfoxide (DMSO) as a solvent control at a final concentration of 0.5% v/v or with compounds in DMSO with a resulting final DMSO concentration of 0.5% v/v. Compound treatment was done at concentrations of 0.39, 0.78, 1.56, 3.12, 6.24, 12.5, 25, 50, 100, and 200 uM in duplicate on each plate. Cells were treated with compounds for 1, 24, or 72 hr. Carbonyl […] m-chloro-phenylhydrazone (CCCP) and taxol were used as positive controls for mitochondrial function and cytoskeletal stability, respectively; DMSO served as the negative control for this experiment. Cells were fixed by the direct addition of 50 uL formaldehyde in Hank's Balanced Salt Solution (HBSS) to a final concentration of 3.7%. After incubation in the fixation medium for 30 min at room temperature (293-298 K), cells were rinsed twice with HBSS and treated with cell permeabilization buffer (16 uL of 0.5% Triton X-100) for 10 min at room temperature (293-298 K) before labeling. For mitochondrial membrane potential and mitochondrial measurements, pre-fixed cells were incubated with 50 uL of MitoTracker Red CMXRos (Invitrogen) at a concentration of 250 nM for 30 min before fixation. In the remaining cases, post-fixed cells were labeled by incubation with a multiplexed mixture of primary antibodies in HBSS for 60 min at room temperature (293-298 K) to detect immunoreactivity of c-Jun (1:500), phospho-histone H3 (1:100), phospho-histone H2A.x (1:200), p53 (1:400), alpha-tubulin (1:200) and Hoechst 33342 (2 ug/mL). Cells were labeled for multiplexed imaging on two separate plates: a) Hoechst 33342, MitoTracker Red, phospho-histone H3, and alpha-tubulin, and b) Hoechst 33342, phospho-histone H2A.x, and c-Jun. A final rinse with HBSS (50 uL) was performed before analysis. The primary and secondary antibodies for the proteins were phospho-histone H3 (rabbit anti-phospho-histone H3 and FITC-donkey anti-rabbit IgG), phospho-histone H2A.x (mouse anti-phospho-histone H2A.x and FITC-donkey anti-mouse IgG), c-Jun (rabbit anti-phospho-c-Jun and Cy3-donkey anti-rabbit IgG), p53 (sheep anti-p53 and Cy5-donkey anti-sheep IgG), alpha-tubulin (mouse anti-alpha-tubulin and Cy5-donkey anti-mouse IgG). These antibodies are available as the CellCiphr HepG2 assay kit (Millipore).Digital images of each well were captured using a Cellomics ArrayScan VTI (Thermo Scientific Cellomics) (0.8 NA objective, 0.63x optical coupler, and XF-93 filter set) at 20x magnification. The images were acquired using the autofocus feature of the ArrayScan instrument, which entails the following steps. First, the camera focuses on channel 1 (Hoechst 33342), where nuclei are identified. Second, a Z offset of 1 um is used for capturing mitochondria (MitoTracker Red). […]

| Compound | outcome | AC50 |
| --- | --- | --- |
| CN(C)[C@@H]1C(=O)C(C(N)=O)=C(O)[C@@]2(O)C(=O)C3=C(O)c4c(O)cccc4[C@@](C)(O)[C@H]3[C@H](O)[C@@H]12 | inactive |  |
| O=[N+]([O-])c1cc(C(F)(F)F)c(Cl)c([N+](=O)[O-])c1Nc1ncc(C(F)(F)F)cc1Cl |  | 94.8 µM (active) |
| CNC(=O)ON=C(C)SC | inactive |  |
| CCOP(=S)(OCC)Oc1ccc2c(C)c(Cl)c(=O)oc2c1 | inactive |  |
| CNC(=O)ON=C(SC)C(=O)N(C)C | inactive |  |
| CCC(=NOC/C=C/Cl)C1=C(O)CC(C2CCOCC2)CC1=O (stereo not given) | inactive |  |
| CCOP(=S)(OCC)Oc1ccc([N+](=O)[O-])cc1 | inactive |  |
| N#CSCSC#N | inactive |  |
| CN(C)C(=O)Nc1cccc(C(F)(F)F)c1 | inactive |  |
| CCc1cccc(C)c1N(C(=O)CCl)C(C)COC (stereo not given) | inactive |  |
| COP(=O)(OC)C(O)C(Cl)(Cl)Cl (stereo not given) | inactive |  |
| CCOP(=O)(OCC)Oc1cc(C)nc(C(C)C)n1 | inactive |  |
| CCCCOC(=O)c1ccccc1C(=O)O | inactive |  |
| FC(F)C(F)(F)OCC(Cn1cncn1)c1ccc(Cl)cc1Cl (stereo not given) | inactive |  |
| CCOC(=O)COc1cc(-c2nn(C)c(OC(F)F)c2Cl)c(F)cc1Cl | inactive |  |
| COP(=O)(OC)OC(Br)C(Cl)(Cl)Br (stereo not given) | inactive |  |
| CC(C)N(C(=O)SCC(Cl)=C(Cl)Cl)C(C)C | inactive |  |
| CC(Oc1cccc(Cl)c1)C(=O)O (stereo not given) | inactive |  |
| COc1ccc(C(=CC(=O)N2CCOCC2)c2ccc(Cl)cc2)cc1OC | inactive |  |
| CN(C)NC(=O)CCC(=O)O | inactive |  |

| Compound | outcome | AC50 |
| --- | --- | --- |
| CCOP(=S)(OCC)OC(Cl)C(Cl)(Cl)Cl (stereo not given) | inactive |  |
| CON=C(C(=O)OC)c1ccccc1CON=C(C)c1cccc(C(F)(F)F)c1 | inactive |  |
| C[N+]1(C)CCCCC1 | inactive |  |
| CCc1cccc(CC)c1N(COC)C(=O)CCl | inactive |  |
| CSc1nc(NC(C)C)nc(NC(C)C)n1 | inactive |  |
| CCCSP(=O)(OCC)Oc1ccc(Br)cc1Cl (stereo not given) | inactive |  |
| CC(C1CC1)C(O)(Cn1cncn1)c1ccc(Cl)cc1 (stereo not given) | inactive |  |
| Nc1nc(N)nc(NC2CC2)n1 | inactive |  |
| CCNc1nc(Cl)nc(NC(C)(C)C#N)n1 | inactive |  |
| S=C1NCCN1 | inactive |  |
| CC(COc1ccc(Oc2ccccc2)cc1)Oc1ccccn1 (stereo not given) | inactive |  |
| CC1=NNC(=O)N(/N=C/c2cccnc2)C1 | inactive |  |
| CC[C@H](C)[C@H]1O[C@]2(C=C[C@@H]1C)C[C@@H]1C[C@@H](C/C=C(\C)[C@@H](O[C@H]3C[C@H](OC)[C@@H](O[C@H]4C[C@H](OC)[C@@H](NC)[C@H](C)O4)[C@H](C)O3)[C@@H](C)/C=C/C=C3\CO[C@@H]4[C@H](O)C(C)=C[C@@H](C(=O)O1)[C@]34O)O2 |  | 16.5 µM (active) |
| CCOC(=O)CC(SP(=O)(OC)OC)C(=O)OCC (stereo not given) | inactive |  |
| CSc1nnc(C(C)(C)C)c(=O)n1N | inactive |  |
| O=c1ccc(=O)[nH][nH]1 | inactive |  |
| COP(=O)(OC)SCn1c(=O)oc2cc(Cl)cnc21 | inactive |  |
| C#CC(C)(C)NC(=O)c1cc(Cl)cc(Cl)c1 | inactive |  |
| CCOP(=S)(Oc1cnc(C(C)(C)C)nc1)OC(C)C (stereo not given) | inactive |  |
| CCC(=O)Nc1ccc(Cl)c(Cl)c1 | inactive |  |
